# DAX1 inh-1: NR0B1 (DAX1) inhibition | P51843 | HEK293 Gal4-DAX1 luciferase reporter, luminescence | AID 504766 | hit rate 0.99% among 340,000 | inhibition, % at 6.75 µM;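 active means inhibition above the mean over all tested compounds plus 3 SD, cut at about 4.2% in these data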;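 further: 0% = DAX1-transfected cells with DMSO and 100% = empty-vector control cells with DMSO; inhibition shows as a rise in luminescence from relieved DAX1 repression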
# Target sequence (P51843 207-470 limits assumed): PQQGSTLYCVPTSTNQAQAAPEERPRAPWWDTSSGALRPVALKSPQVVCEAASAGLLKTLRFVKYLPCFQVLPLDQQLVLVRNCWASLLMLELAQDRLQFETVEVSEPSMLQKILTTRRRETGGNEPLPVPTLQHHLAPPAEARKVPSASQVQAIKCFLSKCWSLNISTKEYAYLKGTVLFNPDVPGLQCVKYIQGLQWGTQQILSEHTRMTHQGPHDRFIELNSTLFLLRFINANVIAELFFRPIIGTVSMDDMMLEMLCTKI
# ssDAF12 agonist: activates DAF-12 receptor from parasite S. stercoralis | AID 652126 | hit rate 1% among 370,000 | HEK293 ssDAF-12/GRIP1 lit1-tk-luc reporter, luminescence; % of 3 µM dafachronic acid response | activation, % at 6.8 µM;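 active means activation above the mean over all tested compounds plus 3 SD, cut at about 0.9% in these data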;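 further: 0% = DMSO-only wells and 100% = 3 µM delta7-dafachronic acid wells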
# hcDAF12 agonist: activators of H. contortus DAF-12 nuclear receptor | HEK293 hcDAF-12 lit1-tk-luc reporter, luminescence; 0% DMSO, 100% Δ7-dafachronic acid | activation, % at 6.8 µM | hit rate 1.4% among 370,000 | AID 652067;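 active means activation above the mean of all tested compounds plus 3 SD, cut at about 5.5% in these data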;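 further: 100% = response to 3 µM Δ7-dafachronic acid high control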
# SMARCA2 activ: increases SMARCA2 function in MMTV reporter cells. hit rate 1% among 370,000. MG213 cells, MMTV-luciferase reporter, dexamethasone, overnight. activation, % at 9.1 µM. AID 652017; in the data active means activation above about 7.8%;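 further: 0% = vehicle wells and 100% = reference activator wells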
# hgDAF-12 ag: agonists of H. glycines DAF-12 nuclear receptor; HEK293 GAL4-hgDAF12 UAS-luciferase reporter, agonist luminescence; normalized to butyrate control; activation, % at 6.8 µM; hit rate 1.8% among 370,000;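 active means activation above a cutoff set at the mean of all screened compounds plus 3 SD, cut at about 10% in these data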;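 further: 0% = DMSO wells and 100% = sodium butyrate wells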
# DAX1 inh-2: blocks DAX1 repression of SF-1 activated StAR promoter; HEK293T StAR-luciferase reporter, SF-1/DAX-1 repression relief; inhibition, % at 6.8 µM; hit rate 1.1% among 370,000; AID 652010;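 active means inhibition above the mean over all tested compounds plus 3 SD, cut at about 3.6% in these data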;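 further: 0% = DAX-1 cells with DMSO and 100% = cells lacking DAX-1 with DMSO; higher inhibition means more luminescence from relief of DAX-1 repression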
# SMARCA2 act conf: SMARCA2 activation, confirmation screen; hit rate 30% among 3,500; MG213 cells, MMTV-luciferase with dexamethasone, luminescence, overnight; MG213 cells expressing E1A, Rb sequestered; DMSO wells 0%, reference activator 100%; shares compounds with SMARCA2 activ; activation, % at 9.1 µM;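 active means activation above its plate's cutoff, the mean activation of tested wells plus 3 SD, cut at about 7.9% in these data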
# GAL4-VP16 Luc: GAL4-VP16 reporter activation counter-screen | shares compounds with SMARCA2 activ | HEK293 GAL4-VP16 pG5luc reporter, luciferase luminescence; scaled: DMSO wells 0%, SAHA wells 100% | activation, % at 9.1 µM | hit rate 41% among 3,500 | AID 686939;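 active means activation above the solvent-only control well mean plus 3 SD, averaged across control plates, cut at about 5.2% in these data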
# Numbers without * were called inactive; · = no result shown. Only some compounds are listed: those with a hit (about 4.8% of all), similar ones and a draw of the others.
SMILES,DAX1 inh-1,ssDAF12 agonist,hcDAF12 agonist,SMARCA2 activ,hgDAF-12 ag,DAX1 inh-2,SMARCA2 act conf,GAL4-VP16 Luc
COc1ccc(-n2c(SCC(=O)Nc3cc(C)c(NC(=O)c4ccccc4)cc3OC)nnc2-c2ccccc2F)cc1,·,0,-1,-2,-4,-3,·,·
NCCC(=O)Nc1ccc(Cl)cc1C(=O)c1ccc[nH]1,·,-1,0,·,3,·,·,·
CC(C)(C)c1ccc(-c2cn(C[C@H](Cc3ccccc3)n3c(=O)c4ccccc4n3Cc3ccco3)nn2)cc1,·,-1,-1,-3,3,1,·,·
O=C(Nc1ccccc1)Nc1ccc2ncoc2c1,0,-1,3,13*,7,1,2,7.3*
Cc1ccc(NC(=O)C2CCN(C(=O)c3cccs3)CC2)c(C)c1,0,-2,-2,-1,-1,0,·,·
CNC(C#Cc1ccccc1)c1ccccc1C(F)(F)F (configuration not stated),·,-1,-2,·,0,·,·,·
CC(=O)Nc1ccc(NC(=O)c2ccc(-c3c(C)noc3C)c3ccoc23)cc1,·,-1,0,8.6*,-3,0,-6,10*
COc1ccc2[nH]c3c(c2c1)CCN[C@]31C(=O)Nc2ccccc21,·,0,0,-1,2,-1,·,·
Cc1ccc(NC(=S)N(CCCN2CCCC(C)C2)Cc2ccco2)cc1C (configuration not stated),0,-1,1,9.2*,1,0,-1,1
O=C(COc1ccc(F)cc1Br)N1CCc2ccccc21,2,0,1,12*,11*,3,6,14*
C/C=C/COC(=O)c1[nH]c2c(c1C)C(=O)CC(c1ccco1)C2 (configuration not stated),-4,0,-2,-1,-3,2,·,·
CC(=O)c1ccc(NC(=O)c2ccn[nH]2)cc1,2,0,5,8.2*,8,2,8.0*,8.0*
O=[N+]([O-])c1cccc(/C([O-])=C(/C(=S)Nc2ccccc2)[n+]2ccccc2)c1,0,0,5,8.5*,4,1,0,6.3*
O=C(Cc1cccs1)NCc1cccc(Br)c1,2,-1,1,9.2*,4,1,4,7.8*
Cn1/c(=N/NC(=O)c2ccccc2F)sc2ccccc21,0,0,3,8.0*,8,1,2,8.2*
CN(C)/C=N/c1ncc(C(=O)c2ccccc2)s1,3,-1,2,14*,7,2,8.7*,8.1*
O=C(N/N=C/c1cccc(F)c1)c1csc2c1CCCC2,2,0,4,5,6,3,·,·
CCOC(=O)[C@@H]1CSCCS(=O)(=O)N1C(=O)[C@H](CC(C)C)NC(=O)OC(C)(C)C,·,0,1,-4,0,0,·,·
Cn1c(C(=O)OCC(=O)NCc2ccco2)cc2sccc21,0,-2,-2,14*,1,-1,1,2
COc1ccc(NC(=S)N/C(=N/S(=O)(=O)c2ccc(C)cc2)c2ccccc2)cc1,0,0,1,4,5,2,·,·
O=C(CSc1nnc(-c2cnccn2)n1-c1ccccc1)Nc1ccc2cn[nH]c2c1,·,0,3,8.7*,0,0,3,-1
COc1ccc(/C=C2/CN(Cc3ccc(OC)cc3OC)C3=NC(c4ccc5ccccc5c4)CC(=O)N32)cc1 (configuration not stated),·,-2,-1,·,-3,·,·,·
Cn1nc(C(C)(C)C)cc1C(=O)NCC1CCN(C(=O)C(=O)c2cc3ccccc3o2)CC1,·,-2,-3,-7,-3,-3,·,·
C[C@@H]1CCN(C2CC2)S(=O)(=O)c2c(cccc2N2CCC[C@@H]2CO)O1,·,0,-1,0,2,0,·,·
O=C(NCCSc1ccccc1)c1ccccc1Cl,1,0,1,8.7*,15*,3,8.7*,8.8*
SMILES,DAX1 inh-1,ssDAF12 agonist,hcDAF12 agonist,SMARCA2 activ,hgDAF-12 ag,DAX1 inh-2,SMARCA2 act conf,GAL4-VP16 Luc
COCC1CCCCN1Cc1cn[nH]c1-c1ccc2cc(OC)ccc2c1 (configuration not stated),0,-1,-1,11*,-2,1,3,4
COc1cnn(-c2ccc(C)cc2)c(=O)c1Br,1,-1,2,5,6,1,·,·
C=CCn1c(SCC(=O)NCc2ccco2)nc2ccccc2c1=O,·,-1,0,-2,1,1,·,·
COc1ccc(N2C(=O)CSC23C(=O)Nc2ccccc23)cc1 (configuration not stated),0,0,1,8.6*,-1,0,-2,4
C=C1C(=O)[C@]23C[C@H]1CC[C@H]2[C@]1(C)[C@@H](O)CC[C@@](C)(C(=O)O)[C@H]1C[C@@H]3O,·,0,0,21*,-1,4.3*,37*,2
CCN(CCC(=O)Nc1cc([N+](=O)[O-])ccc1OC)Cc1ccccc1,0,-2,3,9.7*,1,-1,-2,0
Cc1cccc(C)c1NC(=O)C1C(c2ccc3c(c2)OCO3)=Nc2ccccc2N1C(=O)c1ccccn1 (configuration not stated),·,1,4,8.1*,2,1,4,0
C=CCC(NCc1ccco1)c1ccc(OC)c(OC)c1 (configuration not stated),0,-1,0,9.9*,1,0,-3,1
CNC(=O)c1ccsc1NC(=O)c1sc2ccccc2c1Cl,1,-1,2,11*,4,-1,12*,7.5*
CCOc1ccc(/C=C2\SC(N3CCc4ccccc4C3)=NC2=O)cc1,0,-1,0,9.0*,3,0,-1,1
O=C(Nc1ccc2c(c1)OCO2)c1c(F)c(F)c(F)c(F)c1F,0,-1,-1,0,4,0,·,·
COc1ccc2[nH]c(C)c(CCN3C(=O)OC(C)(C)C3(C)O)c2c1 (configuration not stated),-1,-1,0,-1,-1,-1,·,·
CCOC(=O)c1cccc(NC(=O)c2cccs2)c1,1,-1,0,5,5,0,·,·
O=C(Nc1nc(-c2cccs2)c(-c2ccccc2)s1)c1ccco1,0,-1,-2,-1,-2,0,·,·
CC(NC(=O)C=Cc1ccco1)C(=O)NC(Cc1ccccc1)C(N)=O (configuration not stated),·,-1,0,2,5,0,·,·
